The source made the active and inactive calls.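 How the source made its calls: active means fitted half-maximal concentration AC50 at or below ten times the highest valid tested dose, with signal falling as DNA is displaced (actives reach about 34 µM in these data); inconclusive means flat fit at moderate signal loss, or poor fit quality; inactive means the rest, including signal rising instead of falling.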

This test can be described thus: acridine orange-DNA binding displacement – biochemical, fluorescence polarization, cherry-picked samples, set 2, artefact control for KSHV LANA DNA-binding inhibitor project, dose response (AID 504727). Conditions: series mostly up to 35 µM. (In general: In fluorescence polarisation assays a small probe gives low polarisation when free and higher when bound to something large.)
One may read the AC50 as the midpoint of the concentration-response curve, whichever way the signal moves. For the molecule `COc1ccc(-c2cc(C(=O)N(C)CCc3ccc(OC)c(OC)c3)c3ccccc3n2)cc1`, the AC50 result is “inactive”.

For `CCOC(=O)C1CCCN(C(=O)C2c3ccccc3Oc3ccccc32)C1` (stereo not drawn), the AC50 result is “inactive”.

Take `COc1ccc(C(=O)OCC(=O)NC2CC2)cc1S(=O)(=O)Nc1ccc(C)cc1`: the AC50 entry is “inactive”.

For `COc1cc2c(cc1OC)CN(C(=O)c1ccc(S(=O)(=O)N3CCCC3)cc1)CC2`, the AC50 entry is “inactive”.

Turning to `Cc1ccc(NC(=O)CN2C(=O)N/C(=C/c3cccn3-c3ccc(C(=O)O)cc3)C2=O)cc1`, the AC50 result is “inactive”.

As to `O=S(=O)(O)c1cccc2c(N=Nc3ccc(O)c4ncccc34)cccc12`, the AC50 entry is “inactive”.

Turning to `Oc1ccc2ccc3cccc[n+]3c2c1`, the AC50 was 1.42 µM (active).

Regarding `Cc1ccc(-c2nnn(CC(=O)NC3CCN(Cc4ccccc4)CC3)n2)cc1`, the AC50 entry is “inactive”.

`CC(=O)c1ccc2c(c1)C1C=CCC1C(C(=O)O)N2` (stereo not drawn): the AC50 entry is “inactive”.

Consider `O=C(c1ccc2c(c1)CCN2S(=O)(=O)c1ccccc1)N1CCN(c2ccc(F)cc2)CC1`, for which the AC50 entry was “inactive”.

In the case of `O=C(O)/C=C/C(=O)Nc1ccc(Cc2ccc(NC(=O)/C=C/C(=O)O)cc2)cc1`, the AC50 entry is “inactive”.

`O=C(O)CCCN1C(=O)/C(=C/C=C/c2ccco2)SC1=S`: the AC50 entry was “inactive”.

Regarding `CC(=O)Nc1ccc(S(=O)(=O)Nc2ccccc2N2CCOCC2)cc1`, the AC50 result was “inactive”.

Regarding `CN(CC(=O)Nc1ccc(N2CCOCC2)cc1)C(=O)CSc1ccc(Br)cc1`, the AC50 result is “inactive”.

With `CCCC1(C2CCCC2)NC(=O)NC1=O` (stereo not drawn), the AC50 entry was “inactive”.

On to `COc1ccc(N=C2SC(CC(=O)Nc3ccccc3)C(=O)N2Cc2ccco2)cc1` (stereo not drawn), for which the AC50 entry is “inactive”.

Consider `CCN(CC)C(=O)C1c2ccccc2Oc2ccccc21`, for which the AC50 entry was “inactive”.

With `CCCN(CCC)C(=O)C1c2ccccc2Oc2ccccc21`, the AC50 result is “inactive”.

On to `Cc1ccc(NC(=O)CN2C(=O)N/C(=C/c3cc(C)n(-c4ccc(C(=O)O)cc4)c3C)C2=O)cc1`, for which the AC50 result was “inactive”.

Consider `O=C(CN(Cc1ccccc1F)C(=O)c1csnn1)NCc1ccc2c(c1)OCO2`, for which the AC50 entry is “inactive”.

Consider `CCc1sc(C(=O)NNC(=O)CNC(=O)c2ccccc2F)cc1C`, for which the AC50 entry is “inactive”.

In the case of `COc1cccc(-c2cc(C(=O)N3CCN(S(=O)(=O)c4ccccc4)CC3)[nH]n2)c1`, the AC50 result is “inactive”.

On to `Cc1nc(Cl)c2c(n1)NC1=C(O2)C(=O)CCC1`, for which the AC50 was 11.1 µM (active).

Turning to `Cc1ccc(S(=O)(=O)/N=C/c2ccc(N(C)C)cc2)cc1`, the AC50 entry is “inactive”.

Take `COc1cccc2c1C(=O)c1c(O)c3c(c(O)c1C2=O)CC(O)(C(C)=NNC(=O)c1ccc(Cl)c(Cl)c1)CC3OC1CC(N)C(O)C(C)O1` (stereo not drawn): the AC50 is 2.05 µM (active).

Consider `O=C(O)c1ccc(-n2cccc2/C=C2/SC(=O)N(CC(=O)N3CCCC3)C2=O)cc1`, for which the AC50 entry is “inactive”.

In the case of `Nc1nc(-c2ccc(C(=O)O)cc2)cs1`, the AC50 entry is “inactive”.

Turning to `Nc1ccc(-c2nc3ccc(C(=O)O)cc3s2)cc1`, the AC50 entry is “inactive”.

Consider `CSc1ccc(/C=N/Nc2cccc(C(=O)O)c2)cc1`, for which the AC50 result is “inactive”.

As for `O=C(Nc1ccccc1F)C(=Cc1sc(N2CCOCC2)nc1-c1ccccc1)C(=O)Nc1ccccc1F`, the AC50 is 25.1 µM (active).

As to `CCN1/C(=C2/SC(=S)N(NC(C)=O)C2=O)Sc2ccc(OC)cc21`, the AC50 is 18.8 µM (active).

For `Cc1c(NC(=O)CCC2CCCCC2)cc(C(=O)N2CCOCC2)cc1[N+](=O)[O-]`, the AC50 result is “inactive”.

With `COc1ccccc1N1CCN(S(=O)(=O)c2c(C)[nH]c(C)c2C(=O)N2CCCC2)CC1`, the AC50 result was “inactive”.

Take `Cc1cc(Cl)ccc1N1C(=O)CC(NNC(=O)c2cccnc2)C1=O` (stereo not drawn): the AC50 result is “inactive”.

With `O=C1c2ccccc2C(=O)N1Cc1ccc2c(c1)OCO2`, the AC50 entry was “inactive”.

As for `c1ccc(-c2cn3nc(-c4ccccc4)c(-c4ccccc4)nc3n2)cc1`, the AC50 is 23 µM (active).

Regarding `Cc1cc(=O)c2c([nH]1)c(C)cc1[nH]c(C)c(C)c12`, the AC50 result is “inactive”.

Take `COCCN(C(=O)CN1CCCc2ccccc21)c1c(N)n(Cc2ccccc2)c(=O)[nH]c1=O`: the AC50 entry was “inactive”.

The values above are taken from PubChem BioAssay AID504727 (Broad Institute, 2011).
